TDP1 cell CPT: DT40-hTDP1 cell growth loss with CPT | chicken DT40 Tdp1-/-;hTDP1 cells + 20 nM CPT, ATP luminescence, 48 h | Potency, µM (series often up to 46.2 µM), hits mostly inhibitors | 420,000 tested, 12% active; note: nearly all actives have a fitted effect of over 55% in size
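Chicken DT40 Tdp1-/- cells complemented with human TDP1, 400 cells/well, exposed to compounds plus 20 nM camptothecin for at least 48 h at 37 C; viability read as ATP content by CellTiter-Glo luminescence.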
TDP1 inh: inhibitors of human tyrosyl-DNA phosphodiesterase TDP1; Q9NUW8; recombinant TDP1, AlphaScreen DNA substrate cleavage; Potency, µM (series often up to 130 µM), hits mostly inhibitors; 350,000 tested, 0.28% active; AID 485290; note: nearly all actives have a fitted effect of over 40% in size
Target sequence (Q9NUW8 whole entry, looked up): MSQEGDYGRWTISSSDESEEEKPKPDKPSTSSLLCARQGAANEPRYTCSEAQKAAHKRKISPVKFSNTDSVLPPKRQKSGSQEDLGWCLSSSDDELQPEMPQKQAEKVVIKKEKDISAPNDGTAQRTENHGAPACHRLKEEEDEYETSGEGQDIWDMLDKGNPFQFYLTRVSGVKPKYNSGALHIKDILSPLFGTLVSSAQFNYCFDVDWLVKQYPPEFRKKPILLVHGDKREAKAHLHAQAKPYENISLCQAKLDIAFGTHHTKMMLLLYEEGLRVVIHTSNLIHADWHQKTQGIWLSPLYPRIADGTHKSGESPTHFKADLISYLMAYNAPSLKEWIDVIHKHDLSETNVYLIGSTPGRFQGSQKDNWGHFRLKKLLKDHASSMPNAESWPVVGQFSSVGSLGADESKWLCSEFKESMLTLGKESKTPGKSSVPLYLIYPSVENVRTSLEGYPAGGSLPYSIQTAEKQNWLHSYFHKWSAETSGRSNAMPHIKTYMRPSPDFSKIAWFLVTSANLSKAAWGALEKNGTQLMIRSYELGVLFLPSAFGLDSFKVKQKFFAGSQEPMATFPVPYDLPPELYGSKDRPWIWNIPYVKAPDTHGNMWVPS
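Signal: AlphaScreen proximity between streptavidin donor and anti-FITC acceptor beads on intact substrate. Reaction: Tdp1 1 nM, substrate 15 nM final, 5 min RT after 15 min compound preincubation.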
IL-1B inflam inh: blocks inflammasome-driven IL-1 beta release; THP-1 LPS/ATP IL-1B secretion, AlphaLISA, 16 h; hits give low values; activity change, % at 57.5 µM; 360,000 tested, 4.7% active; AID 743279; in the data active = activity change below about -50%; inconclusive = mostly about -30% to -49%
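THP-1 cells pretreated 1 hr with compounds (up to 57.5 uM final), then stimulated with LPS (250 ng/mL final) plus ATP (1.25 mM final); secreted IL-1B measured by AlphaLISA after 16 hr, decreased signal indicating inhibition.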
HepG2 viability: counter-screen for TGF-b inhibitors: cytotoxicity in HepG2 cells; 410,000 tested, 0.76% active; HepG2 CAGA-GFP viability, ATP luminescence, 18 h; Potency, µM (series often up to 46.1 µM), most hits filed as cytotoxic; AID 588856
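HepG2 CAGA-GFP cells (1000/well, DMEM with 1% FBS) received compound, then TGF-beta at 500 pg/mL final, and were incubated 18 hours at 37 degrees C. Viability was read by CellTiter-Glo luminescence. Media-only wells were set as complete cell-killing and DMSO as no toxicity.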
TGFb inhibitor: blocks TGF-b signaling; HepG2 CAGA-GFP TGF-b/SMAD3 reporter, GFP fluorescence, 18 h; TGF-beta stimulated, 500 pg/mL final; Potency, µM (doses to about 46.1 µM), hits mostly inhibitors; 410,000 tested, 1.2% active; note: nearly all actives have a fitted effect of over 65% in size
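Inhibition of TGF-beta-driven CAGA-GFP reporter expression in HEPG2 cells is measured by cellular GFP fluorescence after 18 h stimulation with 500 pg/mL recombinant TGF-beta in 1% FBS medium at 37 degrees C.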
DT40 TDP1 no CPT: qHTS for Inhibitors of human tyrosyl-DNA phosphodiesterase 1 (TDP1): qHTS in cells in absence of CPT. DT40 Tdp1-/- hTDP1 cells, no CPT, ATP luminescence, 48 h. Potency, µM (titrated, usually from 46.2 µM), most hits filed as inhibitors. 420,000 tested, 15% active; note: nearly all actives have a fitted effect of over 55% in size
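Cells were dispensed at 400 per well, compounds added by pin tool, plates incubated ≥48 hr at 37 °C, then CellTiter-Glo added for 30 min at room temperature before luminescence reading. Line: DT40 Tdp1-/- complemented with hTDP1; camptothecin omitted.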
Hits are given with their value. Shown are actives, neighbours in structure and some others; about 19% of the full set was active somewhere. Unless noted, calls come from the whole dose curve; as a rule, active = well fitted curve in the direction sought with a large enough effect; inconclusive = small, poorly fitted or top-dose-only effect, or another doubt; inactive = no such curve, though single readings can be large; an effect the other way counts as inactive or inconclusive.

Screening CC(C)c1ccc(Nc2c(-c3ccsc3)nc3ccc(Cl)cn23)cc1 returned TDP1 cell CPT inconclusive, TDP1 inh inactive, HepG2 viability inactive, TGFb inhibitor inactive and DT40 TDP1 no CPT inconclusive.
Screening O=C(NC(=S)N1CCN(c2ccccc2)CC1)c1ccc(S(=O)(=O)N2CCOCC2)cc1 returned TDP1 cell CPT inconclusive, IL-1B inflam inh inactive, HepG2 viability inactive, TGFb inhibitor inactive and DT40 TDP1 no CPT inconclusive.
`Cc1nc2c(c(C)nn2-c2ccccc2)c(C)c1CCC(=O)Nc1ccc(F)cc1` gave TDP1 cell CPT inconclusive, TDP1 inh inactive, HepG2 viability inactive, TGFb inhibitor inactive and DT40 TDP1 no CPT 18µM.
CCN(CCCNC(=O)CN1C(=O)COc2ccc(S(=O)(=O)N3CCC(C)CC3)cc21)Cc1ccccc1 was read as TDP1 cell CPT inconclusive, TDP1 inh inactive, HepG2 viability inactive, TGFb inhibitor inactive and DT40 TDP1 no CPT inactive.
CCCOc1ccc(F)cc1-c1cc(C(=O)Nc2ccc(OC)c(OC)c2)[nH]n1 was read as TDP1 cell CPT 21µM, IL-1B inflam inh -68, HepG2 viability inactive, TGFb inhibitor inconclusive and DT40 TDP1 no CPT inconclusive.
For CC(NC(=S)NCCc1ccccc1)C(c1cccs1)N1CCN(Cc2ccccc2)CC1 (stereo not drawn) the results were TDP1 cell CPT 16µM, TDP1 inh inactive, IL-1B inflam inh inactive, HepG2 viability inactive, TGFb inhibitor inconclusive and DT40 TDP1 no CPT inconclusive.
Screening Oc1ccc(C2=NNC(=NCc3ccc4c(c3)OCO4)SC2)c(O)c1 returned TDP1 cell CPT 3.66µM, TDP1 inh inactive, IL-1B inflam inh inactive, HepG2 viability inactive, TGFb inhibitor inactive and DT40 TDP1 no CPT 4.61µM.
For Cc1nn(CC(=O)Nc2ccc3c(c2)nc2n3CCN(C3CCCCC3)C2)c(=O)c2ccccc12 the results were TDP1 cell CPT inconclusive, TDP1 inh inactive, IL-1B inflam inh inactive, HepG2 viability inactive, TGFb inhibitor inactive and DT40 TDP1 no CPT inconclusive.
Screening CC1(C)Nc2cccc3c(N=Nc4ccc(N=Nc5ccccc5)c5ccccc45)ccc(c23)N1 returned TDP1 cell CPT inconclusive, HepG2 viability inactive, TGFb inhibitor inactive and DT40 TDP1 no CPT 11µM.
O=S(=O)(c1c(F)cccc1F)N(CCc1ccc(F)cc1)C[C@@H](O)COCc1ccccc1 was read as TDP1 cell CPT inconclusive, IL-1B inflam inh inactive, HepG2 viability inactive, TGFb inhibitor inconclusive and DT40 TDP1 no CPT inconclusive.
For Nn1cc(Br)c(=O)[nH]c1=O the results were TDP1 cell CPT inactive, TDP1 inh inconclusive and DT40 TDP1 no CPT inactive.
FC(F)(F)c1nnc(-c2ccccc2)nc1Sc1ccc(Cl)cc1 was read as TDP1 cell CPT 5.2µM, TDP1 inh inactive, IL-1B inflam inh -98, HepG2 viability inactive, TGFb inhibitor inactive and DT40 TDP1 no CPT 6.5µM.
CN(C)C=Nc1ncc2c3ccccc3n(CCN(C)C)c2c1C#N was read as TDP1 cell CPT 21µM, TDP1 inh inactive, IL-1B inflam inh -77, HepG2 viability inactive, TGFb inhibitor inconclusive and DT40 TDP1 no CPT 23µM.
Cc1ccccc1CN1C(=O)c2ccccc2S(=O)c2ccc(C(=O)NCc3ccc4c(c3)OCO4)cc21 (stereo not drawn) was read as TDP1 cell CPT inactive, TDP1 inh inactive, HepG2 viability inactive, TGFb inhibitor inactive and DT40 TDP1 no CPT inactive.
N#CC(=C1NC(=O)c2ccccc21)c1nc2ccccc2n1CCO was read as TDP1 cell CPT inconclusive, IL-1B inflam inh -74.0, HepG2 viability inactive, TGFb inhibitor inconclusive and DT40 TDP1 no CPT 8.2µM.
`CCN(C(=O)COC(=O)CSc1ccccc1)c1c(N)n(Cc2ccccc2)c(=O)[nH]c1=O` gave TDP1 cell CPT inactive, TDP1 inh inactive, IL-1B inflam inh inactive, HepG2 viability inactive, TGFb inhibitor inactive and DT40 TDP1 no CPT inactive.
`Nc1ccc(Oc2ccc3nc(-c4ccccc4)c(-c4ccc([N+](=O)[O-])cc4)nc3c2)cc1` gave TDP1 cell CPT 16.4µM, TDP1 inh inactive, IL-1B inflam inh inactive, HepG2 viability inactive, TGFb inhibitor inconclusive and DT40 TDP1 no CPT inconclusive.
For O=S(=O)(O)c1cc(O)c2c(N=Nc3ccc(Nc4ccccc4)c4c(S(=O)(=O)O)cccc34)cc(S(=O)(=O)O)cc2c1 the results were TDP1 cell CPT 19µM, TDP1 inh inactive and DT40 TDP1 no CPT 13µM.
Screening O=C(Nc1cc(N2CCCCC2)ncn1)c1ccc(F)cc1 returned TDP1 cell CPT inconclusive, TDP1 inh inactive, IL-1B inflam inh inactive, HepG2 viability inactive, TGFb inhibitor inactive and DT40 TDP1 no CPT inconclusive.
Screening CCOC(=O)c1c(S(=O)(=O)N2CCC(C)CC2)c(C)n(C)c1C returned TDP1 cell CPT inactive, TDP1 inh inactive, IL-1B inflam inh inactive, HepG2 viability inactive, TGFb inhibitor inactive and DT40 TDP1 no CPT inactive.
For CCC(=O)N1CCc2cc(Br)cc(S(=O)(=O)N3CCCCCC3)c21 the results were TDP1 cell CPT inconclusive, TDP1 inh inactive, IL-1B inflam inh inactive, HepG2 viability inactive, TGFb inhibitor inactive and DT40 TDP1 no CPT inconclusive.
Cc1cc(C)cc(OCC(O)CN2CCN(Cc3ccc4c(c3)OCO4)CC2)c1 (stereo not drawn) was read as TDP1 cell CPT 13µM, TDP1 inh inactive, IL-1B inflam inh inactive, HepG2 viability inactive, TGFb inhibitor inactive and DT40 TDP1 no CPT 21µM.
CN1CCC(N(C)C(=O)/C(C#N)=C/c2ccccc2)CC1 was read as TDP1 cell CPT inactive, IL-1B inflam inh inactive, HepG2 viability inactive, TGFb inhibitor inactive and DT40 TDP1 no CPT inactive.
Screening CCN(CC)S(=O)(=O)c1ccc(Cl)c(NC(=O)c2ccccc2C)c1 returned TDP1 cell CPT inconclusive, TDP1 inh inactive, IL-1B inflam inh inactive, HepG2 viability inactive, TGFb inhibitor inactive and DT40 TDP1 no CPT 23µM.
For Cc1ccc(C(=O)/C=C/c2cc(Br)cc(Br)c2O)o1 the results were TDP1 cell CPT inactive, IL-1B inflam inh inconclusive, HepG2 viability inactive, TGFb inhibitor inactive and DT40 TDP1 no CPT 29µM.

Source: PubChem
